Measured potencies and affinities stand elsewhere. Results filed as inconclusive are left out. How the calls were made is not given here.
target: CAAX prenyl protease 1 (Saccharomyces cerevisiae (strain ATCC 204508 / S288c)) (UniProt P47154); assay: Ste24 protease inhibitors, dose response, biochemical, S. cerevisiae, plate reader, cherry-pick (AID 488815); conditions: yeast Ste24 protease activity; series mostly up to 10 µM; activity change, negative = inhibition: at the top concentration;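 further: 0% = neutral control wells and -100% = no enzyme wells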
Sequence (P47154 whole entry, looked up): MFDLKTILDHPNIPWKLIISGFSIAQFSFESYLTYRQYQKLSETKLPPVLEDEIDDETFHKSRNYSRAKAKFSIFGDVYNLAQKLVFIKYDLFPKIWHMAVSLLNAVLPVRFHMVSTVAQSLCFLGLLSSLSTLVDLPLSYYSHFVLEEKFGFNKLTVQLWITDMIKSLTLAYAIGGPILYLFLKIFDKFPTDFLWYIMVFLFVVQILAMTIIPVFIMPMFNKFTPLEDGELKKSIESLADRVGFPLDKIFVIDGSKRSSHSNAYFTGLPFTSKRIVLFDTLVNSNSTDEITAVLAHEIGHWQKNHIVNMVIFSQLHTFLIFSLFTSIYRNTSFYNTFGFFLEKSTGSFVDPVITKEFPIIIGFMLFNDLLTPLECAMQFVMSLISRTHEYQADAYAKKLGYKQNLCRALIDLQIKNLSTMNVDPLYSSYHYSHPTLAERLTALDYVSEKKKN

Activity change, negative = inhibition, inactive:
Cc1nc(N2CCOCC2)c2c(C)c(C(=O)Nc3ccc(C(F)(F)F)cc3)sc2n1 24%
O=C(COC(=O)c1ccccc1Cc1ccccc1)NC1CCS(=O)(=O)C1 (stereo not given) 8.64%
COc1cccc(-c2csc(N3CCN(C(=O)NC45CC6CC(CC(C6)C4)C5)CC3)n2)c1 21.3%
Cc1ccc2nc(N(CCN(C)C)C(=O)c3ccc4ccccc4c3)sc2c1 34.5%
COCCN1C(=O)/C(=C/c2ccc(Oc3ccc([N+](=O)[O-])cn3)c(OC)c2)SC1=Nc1ccccc1 2.64%
O=C1CCN(Cc2ccccc2)CCN1[C@H](CSc1ccccc1)Cc1ccccc1 24.5%
COc1cccc(-c2cc(C(F)(F)F)n3ncc(S(=O)(=O)c4ccccc4)c3n2)c1 9.25%
CCN(C(=O)COC(=O)c1cc(-c2cccs2)nc2ccccc12)C1CCS(=O)(=O)C1 (stereo not given) 19.9%
O=C(Nc1ccc2c(c1)CCC2)c1ccccc1Br -24%
O=C(O)c1ccc2cccc(Cl)c2c1O 14%
COc1ccc(Cl)cc1Nc1nc(C)nc2c1oc1ccccc12 -11.6%
COc1ccc(-c2cc(C(=O)NCCCN3CCCC3=O)c3ccccc3n2)cc1 49.3%
CCN(CC)c1ccc(C(=O)c2ccccc2C(=O)O)c(O)c1 13%
CC(=O)N(C)c1ccc(NC(=O)/C=C/c2ccccc2Cl)cc1 -7.71%
CN1C(=O)/C(=C/c2cccc(Cl)c2)Sc2ccc(C(=O)N3CCOCC3)cc21 31.2%
Cc1nc(N2CCCCC2)c2c(C)c(C(=O)Nc3ccccc3C(F)(F)F)sc2n1 -7.43%
O=C(CC1(O)C(=O)N(C/C=C/c2ccccc2)c2ccccc21)c1ccccn1 (stereo not given) 12.8%
CC1CCN(C(=O)C2CCN(S(=O)(=O)c3ccc(-n4cnnn4)cc3)CC2)CC1 16.5%
CN(C(=O)c1ccc2c(c1)SC1=NS(=O)(=O)CCN12)C(c1ccccc1)c1ccccc1 2.89%
COc1ccc(-c2nc3ncccc3o2)cc1NC(=O)c1ccco1 23.7%
O=C(Nc1sc2c(c1C(=O)c1ccc(Cl)cc1)CCCC2)c1cccnc1 18.3%
O=C1CN(S(=O)(=O)c2ccc([N+](=O)[O-])cc2)CC(=O)N1 13.3%
O=C(Nc1cc(S(=O)(=O)N2CCOCC2)ccc1N1CCCC1)c1cnccn1 9.97%
CC(C)NCC(O)COCCOc1ccc(Br)cc1 (stereo not given) 35.7%
Cc1ccc(S(=O)(=O)Nc2ccccc2C(=O)NCC2CCCO2)cc1 (stereo not given) 8.24%
COc1ccc(C(CNC(=O)COc2cc(C)c(Cl)c(C)c2)N2CCCCC2)cc1 (stereo not given) 8.59%
CCC(COC)NC(=O)CCc1nnc(Cc2cccc(C(F)(F)F)c2)o1 (stereo not given) 25.7%
CC1(C)CC2CC(C)(CN2S(=O)(=O)c2ccc(N)cc2)C1 (stereo not given) 3.42%
COC(C[C@@H]1O[C@@H]1C(=O)[C@@H](C)OCc1ccccc1)OC 36.5%
Cc1cc(C(=O)N[C@H](c2ccccc2)[C@@]2(C)C[C@@H]2[C@@H](C)C(=O)Nc2ccc3ccccc3c2)n(C)n1 1.69%
CCOc1ccc(NC(=O)CCSc2ccc(C)cc2)cc1 39.6%
COc1ccc(C2CC(c3ccccc3)=NN2C(=O)c2ccc(Cl)c([N+](=O)[O-])c2)cc1 (stereo not given) 3.76%
CCOc1ccc(N(CC(=O)NC2CC3CCC2C3)S(=O)(=O)c2ccccc2)cc1 (stereo not given) 22.7%
CS(=O)(=O)Nc1ccccc1C(=O)NC1CC2CCC1C2 (stereo not given) 8.71%
COc1ccccc1-n1c(-c2ccccc2)c[nH]c1=S 24.9%
COc1cccc2sc3ccc(C#CC4(O)CCCCC4)cc3c(=O)c12 17.2%
Nc1c(C(=O)Nc2cccc(C(=O)O)c2)sc2nc3c(cc12)CCCC3 -6.49%
N/C(Cc1ccc([N+](=O)[O-])cc1)=N\OC(=O)c1ccc2ccccc2c1 37.9%
COc1ccc(S(=O)(=O)N(CC(=O)N2CCCC2)Cc2ccccc2)cc1 18.6%
Nc1c(Cl)cc(C2=NCCn3nc4cc(C(F)(F)F)ccc4c32)cc1Cl -4.63%

— PubChem BioAssay AID488815 (Broad Institute, 2010)
